Data: PubChem BioAssay (Tox21)
Records with an inconclusive call do not appear. Values without a mark were called inactive. Calls follow the shape of the dose curve; as a rule, active = well fitted inhibition curve with a large enough effect in the signal ratio in the repeat runs (not every such curve was filed as active); inconclusive = weak or mixed curves, or effect the other way; inactive = no such curve, though single readings can be large or run the other way; the % refers to the signal ratio.

Molecular target: Glucocorticoid receptor (Homo sapiens) (UniProt P04150)
Sequence (P04150 whole entry, looked up): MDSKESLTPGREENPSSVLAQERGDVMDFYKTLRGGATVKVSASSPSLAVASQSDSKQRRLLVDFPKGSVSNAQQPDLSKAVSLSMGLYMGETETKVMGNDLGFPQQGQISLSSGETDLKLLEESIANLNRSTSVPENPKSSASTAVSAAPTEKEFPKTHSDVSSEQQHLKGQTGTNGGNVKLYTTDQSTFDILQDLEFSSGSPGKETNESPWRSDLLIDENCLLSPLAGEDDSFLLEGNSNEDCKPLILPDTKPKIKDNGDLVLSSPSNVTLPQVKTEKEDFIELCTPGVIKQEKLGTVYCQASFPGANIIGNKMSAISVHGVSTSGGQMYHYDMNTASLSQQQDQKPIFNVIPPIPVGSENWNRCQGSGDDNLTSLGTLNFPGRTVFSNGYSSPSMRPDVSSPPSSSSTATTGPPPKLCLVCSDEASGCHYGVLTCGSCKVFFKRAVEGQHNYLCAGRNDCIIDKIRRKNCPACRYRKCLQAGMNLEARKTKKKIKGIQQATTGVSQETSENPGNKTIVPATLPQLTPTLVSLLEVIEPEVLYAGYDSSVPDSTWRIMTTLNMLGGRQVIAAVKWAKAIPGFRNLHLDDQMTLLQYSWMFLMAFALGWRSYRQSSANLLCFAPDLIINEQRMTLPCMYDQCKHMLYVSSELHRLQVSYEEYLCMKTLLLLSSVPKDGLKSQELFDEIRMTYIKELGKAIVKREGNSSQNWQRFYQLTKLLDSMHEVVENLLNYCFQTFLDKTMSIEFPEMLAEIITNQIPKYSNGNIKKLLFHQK
Assay: qHTS assay to identify small molecule antagonists of the glucocorticoid receptor (GR) signaling pathway (AID 720692)
Conditions: GR-bla HeLa, beta-lactamase FRET ratio, dexamethasone-stimulated, 18 h; series mostly up to 58.5 µM; activity change, negative = inhibition: at the top concentration
From the text: U.S. Tox21 Program National Center for Advancing Translational Sciences [NCATS] NIH Chemical Genomics Center [NCGC] U.S. Environmental Protection Agency [EPA] National Institutes of Environmental Health Sciences [NIEHS] National Toxicology Program [NTP] U.S. Food and Drug Administration [FDA] Tox21 Assay Overview: The Glucocorticoid receptor (GR) is one of the members of the nuclear receptor family of ligand-dependent transcription factors. GR plays a critical role in carbohydrate, protein and lipid metabolisms and programmed cell death. CellSensor GR-bla HeLa cell line (Invitrogen) contains a beta-lactamase reporter gene under the control of the glucocorticoid response element stably integrated into HeLa cells, a cervical cancer cell line that expresses glucocorticoid receptor. The activation of the reporter gene under culture conditions can be detected by fluorescence intensity. This cell line has been used to screen the Tox21 10K compound library and to identify the compounds that inhibit the GR signaling.
Tox21 Assay Protocol Summary: The GR-bla HeLa cells were dispensed at 1500 cells/5 ul/well in 1536-well black wall/clear bottom plates using a Multidrop Combi (ThermoFisher Scientific, Waltham, MA) dispenser. After the assay plates were incubated at a 37 C/5% CO2 incubator for 4 hours, 23 nL of compounds dissolved in DMSO, positive controls or DMSO only was transferred to the assay plate by a pintool station (Kalypsys, San Diego, CA), followed by addition of 1 uL of dexamethasone (5 nM, final concentration in the well). The plates were incubated at 37 C for 18 hours. After 1 uL of LiveBLAzerTM B/G FRET substrate was added using a Flying Reagent Dispenser (Aurora Discovery, San Diego, CA), the plates were incubated at room temperature for 2 hours, and fluorescence intensity was measured by an Envision plate reader (PerkinElmer, Shelton, CT).
% is scaled to controls: 0 for no effect and ±100 for the full control effect.

Structure (SMILES) | activity change, negative = inhibition
CCCCCCCCCCOC(C)=O | -0.791%
Cc1ccccc1C(N)=O | 8.93%
O=C1c2ccccc2C(=O)c2cc(Cl)ccc21 | -15.1% [at 7.04 µM]
C[Si]1(C)O[Si](C)(C)O[Si](C)(C)O[Si](C)(C)O[Si](C)(C)O1 | -0.611%
COC(C)(OC)OC | -7.45%
O=Cc1ccccc1Cl | 17%
Nc1nnnn1-c1ccccc1 | -1.94%
CC(O)CC(C)O (stereo not given) | -4.52%
COc1ccc(CCO)cc1 | -3.12%
CC(=O)CCC1=C(C)CCCC1(C)C | -2.05%
CC1CC(=O)CC(C)(C)C1 (stereo not given) | 29.6%
CCCCOCCOC(=O)COc1ccc(Cl)cc1Cl | 2.52%
CC(C)COC(=O)c1ccccc1 | 24.9%
CC(C)NCC(O)c1ccc2ccccc2c1 (stereo not given) | 0.212%
O=C1CCCCO1 | -12.3%
CCCC(=O)OC/C=C(\C)CCC=C(C)C | 4.19%
Cc1ccc(C(C)NC(=O)[C@@H](NC(=O)OC(C)C)C(C)C)cc1 (stereo not given in full) | -4.54%
CCCCSCCCC | 6.16%
Fc1ccccc1 | -1.23% [at 78.9 µM]
C=CCSSCCC | -9.59%

Structure (SMILES) | activity change, negative = inhibition
O=C(O)CCCCCC(=O)O | -0.782% [at 78.9 µM]
CCCCCCCCCCCCCCC(=O)NC(CO)CCCCCCCCCCCCCC (stereo not given) | -8.75% [at 78.9 µM]
C=CCCCC | -3.4% [at 78.9 µM]
CCCCOC(=O)[C@H](C)O | -2.88%
CC(=O)O[C@H]1C[C@@H]2CC[C@@]1(C)C2(C)C | 8.1%
CCC(C)C(=O)OCCc1ccccc1 (stereo not given) | -0.599%
CCCCCCCCCCCCCCCCCC#N | -1.9% [at 78.9 µM]
Cn1c(=O)c2[nH]c(Br)nc2n(C)c1=O | 2.24%
CC(=O)OCC(=O)Nc1cc(C#N)cc(NC(=O)COC(C)=O)c1Cl | 1.29%
CC1=C(O)C(=O)C(C)O1 (stereo not given) | -6.04% [at 78.9 µM]
CC1=C(C(=O)O)N2C(=O)[C@@H](NC(=O)[C@H](N)C3=CCC=CC3)[C@H]2SC1 | -2.54%
C/C=C(\C)C(=O)OCCc1ccccc1 | -0.703%
CCC(=O)CC | -0.0115%
CC(=O)O[Si](C)(OC(C)=O)OC(C)=O | -8.3% [at 78.9 µM]
CC(=O)C1C(=O)C=C(C)OC1=O (stereo not given) | -1.44%
[O]=[Mo](=[O])=[O] | -4.51% [at 27 µM]
O=C(NCN1CCOCC1)c1cnccn1 | -0.934%
ONc1ccccc1 | -6.73% [at 78.9 µM]
CC(=O)CCc1ccc(OC(C)=O)cc1 | -7.6%
CC(C)c1ccc(C=O)cc1 | 1.63%
